{"source": "paper PMC7862700", "about": "“An all-to-all approach to the identification of sequence-specific readers for epigenetic DNA modifications on cytosine”", "assay_in_all_cases": "DAPPL (digital affinity profiling via proximity ligation, sequencing); 10 mM Tris-HCl pH 7.5, 50 mM NaCl, 1 mM DTT, 4% glycerol, room temperature, 30 min; GST-TFs on glutathione beads, 16-mer random dsDNA library, 0.1% formaldehyde crosslink after washing; high values mean tight binding", "settings_in_all_cases": "protein: recombinant; tags: N-terminal GST; dsDNA, one strand shown", "key": {"ETV5": {"target": "ETV5 (Homo sapiens, UniProt P41161 1-510)", "sequence (P41161 whole entry, the tested form may be a part)": "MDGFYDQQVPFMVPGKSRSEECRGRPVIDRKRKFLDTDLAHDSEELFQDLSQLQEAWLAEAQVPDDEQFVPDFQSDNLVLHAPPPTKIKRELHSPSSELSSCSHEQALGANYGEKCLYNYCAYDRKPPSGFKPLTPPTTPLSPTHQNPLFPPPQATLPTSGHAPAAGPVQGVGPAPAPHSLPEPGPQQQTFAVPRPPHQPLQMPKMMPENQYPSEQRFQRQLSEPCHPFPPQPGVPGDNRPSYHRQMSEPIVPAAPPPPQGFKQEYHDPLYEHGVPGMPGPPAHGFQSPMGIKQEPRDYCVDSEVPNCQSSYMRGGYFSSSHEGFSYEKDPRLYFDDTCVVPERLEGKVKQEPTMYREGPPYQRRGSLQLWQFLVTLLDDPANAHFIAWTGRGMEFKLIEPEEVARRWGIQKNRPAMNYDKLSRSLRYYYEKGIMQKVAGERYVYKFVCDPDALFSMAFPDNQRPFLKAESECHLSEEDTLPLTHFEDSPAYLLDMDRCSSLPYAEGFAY", "outline": "(§1)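 A tag-only sample was pooled with DNA-barcoded human transcription factors that had been expressed in yeast as GST fusions and captured on glutathione beads. The pools were incubated for 30 min at room temperature with 200 nmole of a random double-stranded 16-mer DNA library in Tris/NaCl/DTT/glycerol buffer, then washed, crosslinked with 0.1% formaldehyde, proximity-ligated (BsaI/T4 ligase, 1 h, 37 °C), PCR-amplified and sequenced on an Illumina NextSeq500. Binding signal is each hexamer's read frequency for a factor divided by its frequency for the tag-only sample.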"}, "ELF4": {"target": "ELF4 (Homo sapiens, UniProt Q99607 1-663)", "sequence (Q99607 whole entry)": "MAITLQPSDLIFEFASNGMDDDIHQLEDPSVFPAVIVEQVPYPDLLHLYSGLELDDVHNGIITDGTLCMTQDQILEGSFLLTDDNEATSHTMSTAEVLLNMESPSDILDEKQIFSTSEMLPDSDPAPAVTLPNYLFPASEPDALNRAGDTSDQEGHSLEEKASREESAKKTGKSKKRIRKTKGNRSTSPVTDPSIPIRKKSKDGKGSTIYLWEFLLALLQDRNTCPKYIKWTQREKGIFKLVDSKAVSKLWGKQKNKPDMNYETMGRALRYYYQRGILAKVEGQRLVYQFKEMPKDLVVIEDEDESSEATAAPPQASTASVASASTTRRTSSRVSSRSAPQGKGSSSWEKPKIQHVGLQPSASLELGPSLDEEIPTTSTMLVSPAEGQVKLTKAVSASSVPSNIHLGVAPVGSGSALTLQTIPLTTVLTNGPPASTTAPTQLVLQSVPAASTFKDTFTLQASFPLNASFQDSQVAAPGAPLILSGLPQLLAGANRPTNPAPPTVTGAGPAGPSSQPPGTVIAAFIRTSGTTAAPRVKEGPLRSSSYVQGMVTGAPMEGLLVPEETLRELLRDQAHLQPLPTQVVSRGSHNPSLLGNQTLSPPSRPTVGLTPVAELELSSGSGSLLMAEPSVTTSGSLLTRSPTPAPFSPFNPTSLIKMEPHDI", "outline": "as §1"}, "ELF3": {"target": "T1, ELF3 (Homo sapiens, UniProt P78545 1-371)", "T1 sequence": "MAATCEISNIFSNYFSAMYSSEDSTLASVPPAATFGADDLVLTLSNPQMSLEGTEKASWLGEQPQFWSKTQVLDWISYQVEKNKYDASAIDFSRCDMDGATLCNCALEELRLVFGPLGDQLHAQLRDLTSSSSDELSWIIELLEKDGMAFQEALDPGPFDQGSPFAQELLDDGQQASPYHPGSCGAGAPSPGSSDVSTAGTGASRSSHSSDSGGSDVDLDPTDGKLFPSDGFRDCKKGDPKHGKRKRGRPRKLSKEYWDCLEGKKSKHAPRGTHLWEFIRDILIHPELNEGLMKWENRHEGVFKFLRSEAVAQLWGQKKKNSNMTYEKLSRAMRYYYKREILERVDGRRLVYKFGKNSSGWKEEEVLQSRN", "outline": "as §1"}, "ETV7": {"target": "T2, ETV7 (Homo sapiens, UniProt Q9Y603 1-341)", "T2 sequence": "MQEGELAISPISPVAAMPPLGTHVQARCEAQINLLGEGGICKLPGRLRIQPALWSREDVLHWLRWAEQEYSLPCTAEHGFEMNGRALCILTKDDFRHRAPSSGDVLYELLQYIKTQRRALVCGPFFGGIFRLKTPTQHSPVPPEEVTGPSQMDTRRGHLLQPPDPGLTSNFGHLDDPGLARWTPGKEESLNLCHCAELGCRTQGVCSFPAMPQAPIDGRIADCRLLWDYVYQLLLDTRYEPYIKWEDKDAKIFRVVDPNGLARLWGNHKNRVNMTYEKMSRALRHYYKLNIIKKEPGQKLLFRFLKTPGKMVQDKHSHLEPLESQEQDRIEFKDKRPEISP", "outline": "as §1"}}, "data": [{"sequence": "ACAAGA", "values": [{"measurement": "binding signal", "setting": "ETV5", "result": "1.03 fold enrichment (6-mer frequency, TF over GST control)"}, {"measurement": "binding signal", "setting": "ELF4", "result": "1.03 fold enrichment (6-mer frequency, TF over GST control)"}, {"measurement": "binding signal", "setting": "ELF3", "result": "1.1 fold enrichment (6-mer frequency, TF over GST control)"}, {"measurement": "binding signal", "setting": "ETV7", "result": "1.02 fold enrichment (6-mer frequency, TF over GST control)"}]}]}
